USP7 block – inhibitors of human USP7 deubiquitinase; 47,000 compounds, 0.3% hits; purified USP7, Ub-rhodamine cleavage fluorescence; inhibition, % at 20 µM; AID 1645854, 2021; Ubiquitin carboxyl-terminal hydrolase 7 (Homo sapiens), Q93009
USP28 inh – inhibitors of human USP28 deubiquitinase; Ubiquitin carboxyl-terminal hydrolase 28 (Homo sapiens), Q96RU2; purified USP28, Ub-rhodamine cleavage fluorescence, 30 min; inhibition, % at 25 µM; 47,000 compounds, 3% hits
Target sequence (Q96RU2 whole entry, looked up): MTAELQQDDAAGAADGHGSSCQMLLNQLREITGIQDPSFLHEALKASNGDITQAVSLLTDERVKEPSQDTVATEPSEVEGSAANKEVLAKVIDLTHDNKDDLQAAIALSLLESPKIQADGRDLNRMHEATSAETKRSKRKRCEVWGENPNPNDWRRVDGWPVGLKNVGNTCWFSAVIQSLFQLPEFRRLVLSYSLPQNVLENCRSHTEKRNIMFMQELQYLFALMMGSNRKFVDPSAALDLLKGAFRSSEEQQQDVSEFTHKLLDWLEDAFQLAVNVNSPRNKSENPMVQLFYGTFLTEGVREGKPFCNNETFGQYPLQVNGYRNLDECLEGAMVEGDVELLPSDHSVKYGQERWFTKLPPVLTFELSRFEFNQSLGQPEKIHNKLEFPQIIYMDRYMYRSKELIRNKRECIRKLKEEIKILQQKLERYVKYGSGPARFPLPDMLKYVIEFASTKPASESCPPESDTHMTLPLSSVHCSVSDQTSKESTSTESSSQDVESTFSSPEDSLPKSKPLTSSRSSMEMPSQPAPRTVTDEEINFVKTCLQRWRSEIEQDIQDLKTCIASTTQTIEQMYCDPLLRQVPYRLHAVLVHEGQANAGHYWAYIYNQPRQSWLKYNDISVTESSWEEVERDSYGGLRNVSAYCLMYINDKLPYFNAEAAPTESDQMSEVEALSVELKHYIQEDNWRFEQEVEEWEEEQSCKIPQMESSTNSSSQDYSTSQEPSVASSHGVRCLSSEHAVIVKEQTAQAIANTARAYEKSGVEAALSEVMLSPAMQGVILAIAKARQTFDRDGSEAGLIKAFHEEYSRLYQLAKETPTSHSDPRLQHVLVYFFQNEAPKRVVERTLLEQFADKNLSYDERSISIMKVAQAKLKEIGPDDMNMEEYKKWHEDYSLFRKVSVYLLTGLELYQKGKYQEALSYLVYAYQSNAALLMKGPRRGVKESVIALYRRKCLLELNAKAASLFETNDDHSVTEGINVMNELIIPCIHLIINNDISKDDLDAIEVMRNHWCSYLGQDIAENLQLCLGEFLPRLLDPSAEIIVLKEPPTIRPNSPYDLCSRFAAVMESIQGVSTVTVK
USP8 inh – inhibitors of human USP8 deubiquitinase | 47,000 compounds, 4.2% hits | AID 1645853, 2021 | purified USP8, Ub-rhodamine cleavage fluorescence, 30 min | inhibition, % at 20 µM
USP30 block – inhibitors of human USP30 deubiquitinase | Ubiquitin carboxyl-terminal hydrolase 30 (Homo sapiens), Q70CQ3 | purified USP30, Ub-rhodamine cleavage fluorescence | inhibition, % at 25 µM | 47,000 compounds, 5.3% hits | AID 1645860, 2021
USP10 block – inhibitors of human USP10 deubiquitinase | AID 1645856, 2021 | 47,000 compounds, 1.1% hits | purified USP10, Ub-rhodamine fluorescence, 60 min | inhibition, % at 20 µM
USP17 inh – inhibitors of human USP17 deubiquitinase | Ubiquitin carboxyl-terminal hydrolase 17-like protein 5 (Homo sapiens), A8MUK1 | purified USP17, Ub-rhodamine cleavage fluorescence, 3 h | inhibition, % at 50 µM | 47,000 compounds, 6.5% hits | AID 1645855, 2021
Numbers without * were called inactive; . = no result given. Shown are actives, neighbours in structure and some others; about 13% of the full set was active somewhere. No stated cut-off is given here; in the data, active means inhibition above about 30%; inactive means the rest.

SMILES | USP7 block | USP28 inh | USP8 inh | USP30 block | USP10 block | USP17 inh
O=C(NCC1CCN(CCc2ccccc2)C1)Nc1ccccc1 (centres undefined) | 0 | -4 | 3 | -9 | -2 | -8
O=C(Cc1ccc2c(c1)OCCO2)Nc1ccc(F)cc1F | 0 | . | 1 | . | 0 | -5
COc1ccc(CCC(=O)Nc2ccc3nc(N4CCN(c5ncccn5)CC4)cc(C)c3c2)cc1 | 1 | 16 | 36* | 30* | 14 | 10
O=C(NC(C(=O)OCc1ccccc1)c1ccccc1)c1ccccc1 (centres undefined) | 2 | 9 | 4 | 32* | 6 | 26
COc1ccc(CCn2c(-c3ccccc3)cn3c4c(=O)n(C)c(=O)n(C)c4nc23)cc1OC | 2 | 16 | -38 | 39* | 2 | 10
O=C(COc1ccc2ccccc2c1)Nc1ccc2c(c1)CCC2 | 5 | 12 | -99 | 13 | 5 | 16
Cc1nnsc1Sc1ccccc1Cl | -11 | 2 | 3 | 3 | 3 | 5
O=c1oc2ccccc2c2nn(-c3ccccn3)cc12 | -2 | 0 | 8 | 27 | 5 | 51*
COc1ccccc1/C=C/C=C/C12NC(=O)CN1c1ccccc1C2(C)C (centres undefined) | -8 | -32 | -10 | -252 | -5 | -50
NC(=O)C1(N2CCCCC2)CCN(CC(=O)Nc2cc(Cl)ccc2Cl)CC1 | -106 | 6 | 15 | 30* | -4 | 12
Cc1cc(N2CCCC2c2cnc(-c3ncc[nH]3)cn2)ncn1 (centres undefined) | 0 | 14 | 21 | 9 | -2 | 8
O=C(Cn1c(=O)n(Cc2ccco2)c(=O)c2ccc(C(=O)NC3CCCC3)cc21)NCc1ccco1 | -2 | 28 | 45* | -15 | 20 | 55*
CNc1ncc(C(=O)c2ccc(Br)cc2)s1 | 1 | 3 | 16 | 39* | 1 | 47*
COc1ccc(-c2cc3c(=O)n(CC(=O)NCCCN4CCCC4)ncn3n2)cc1 | -1 | 10 | -1 | 47* | -8 | 60*
CCc1noc(-c2ccc(OCC(=O)Nc3ccccc3C(C)C)cc2)n1 | 0 | -9 | -21 | 25 | 1 | 41*
Cc1cc(N2CCN(c3ncccn3)CC2)nc2ccc(NC(=O)/C=C/c3ccccc3Cl)cc12 | 2 | 40* | 15 | 10 | -1 | 51*
Cc1ccc(-c2cc(C(=O)Nc3nc(-c4ccc5ccccc5c4)cs3)c3ccccc3n2)cc1C | 6 | -14 | -13 | -55 | -8 | 6
COc1ccc(-n2nnc(C(=O)NCc3ccccc3F)c2-c2cccnc2)cc1 | -2 | . | 4 | . | 2 | 0
Cc1cccc(NC(=O)COc2cccc3ccc(N4CCC(C(N)=O)CC4)nc23)c1 | 1 | 0 | 61* | 15 | 11 | 33*
Cc1oc(-c2[nH]ncc2C(=O)N2CCCC2)cc1S(=O)(=O)NCc1ccccc1 | -60 | -16 | -13 | -100 | -4 | -16
O=C1c2ccccc2-c2nnc(-c3ccncc3)cc21 | -1 | 13 | 95* | 34* | 7 | 47*
Cc1ccc(Cn2nc(C)cc2C(=O)Nc2cccc(C(F)(F)F)c2)cc1 | -1 | 11 | 21 | 27 | 11 | 24
Cc1cc(NC(=O)Cn2c(=O)n(Cc3ccco3)c(=O)c3ccc(C(=O)NCCc4ccccc4)cc32)n[nH]1 | 3 | 84* | 87* | 74* | 66* | 82*
CC(Oc1ccc(Cl)cc1)C(=O)Nc1ccc2c(c1)CCC2 (centres undefined) | 0 | 18 | 17 | 32* | 9 | 25
C[C@@H]1OC2=C(C(=O)c3cccc(O)c3C2=O)[C@H](O)[C@@H]1O | -116 | 71* | 63* | 6 | 49* | 80*
SMILES | USP7 block | USP28 inh | USP8 inh | USP30 block | USP10 block | USP17 inh
COc1ccccc1CNC(=O)CCC(=O)Nc1ccc2nc(N3CCN(C)CC3)cc(C)c2c1 | 5 | -1 | -5 | -22 | -2 | -8
Cc1sc(NC2CCCC2)nc1-c1ccc2c(c1)CCN2C(=O)CC(C)(C)C | -11 | -23 | -35 | -108 | -7 | -38
O=C(Cn1c(=O)c2sccc2n(CC(=O)OCc2ccccc2)c1=O)NCc1ccccc1Cl | 11 | 7 | 21 | 12 | 19 | 16
CC[C@H](C)[C@H](NC(=O)[C@H]([C@@H](C)CC)N(C)C(C)=O)C(=O)N[C@H](C(=O)N[C@@H](CC(C)C)C(=O)C1(C)CO1)[C@@H](C)O (some centres undefined) | -145 | 43* | 57* | 22 | 9 | 43*
CN(C)C(=O)CSc1nnc(-c2cccc(Cl)c2)n1-c1ccc(Cl)c(C(F)(F)F)c1 | 6 | 11 | 1 | 47* | 3 | 68*
CC(C)CCN1C(=O)C2C(C(=O)Nc3ccc(Oc4ccccc4)cc3)C3C=CC2(O3)C1C(=O)NC1CCCCC1 (centres undefined) | -97 | 18 | 31* | 63* | 10 | .
O=C(NC1CCCCCC1)C1CCN(c2cncnc2N2CCOCC2)CC1 | -3 | 4 | 0 | 2 | 0 | 2
O=C(CN(c1cccc2cccnc12)S(=O)(=O)c1ccccc1)N1CCc2ccccc21 | -10 | -91 | -99 | -418 | -6 | -7
O=C(NC1CCN(Cc2ccccc2)CC1)c1cc(-c2cccnc2)n[nH]1 | -9 | . | 1 | . | 1 | -5
COc1ccc(-c2c(C)nc3c(-c4ccsc4)cnn3c2N)cc1 | 2 | 9 | 32* | 19 | 3 | 6
CC(C)C(=O)N1CCCC(c2ccnc3ncnn23)C1 (centres undefined) | -2 | -5 | -4 | 0 | 0 | 0
COc1ccc(-c2nc3c(c(=O)c4ccccc4n3C)c(=O)n2CC(C)C)cc1 | 11 | 12 | 12 | 28 | 9 | 34*
Cc1ccc(Cn2cnc3c(nnn3-c3cccc(F)c3)c2=O)cc1 | 7 | 9 | 42* | 18 | 8 | 47*
COc1ccc(NC(=O)Cn2c(=O)n(CCCC(=O)NCCc3ccc(OC)c(OC)c3)c(=O)c3ccccc32)cc1Cl | 10 | 0 | 9 | 13 | 23 | 28
O=C(NCCc1ccc(F)cc1)c1csc2c1CCCC2 | -22 | 22 | -7 | 15 | 4 | 5
Cc1nn2c(S(=O)(=O)NCc3cc(F)cc(F)c3)c(C)nc2s1 | 3 | 7 | 10 | 11 | -2 | 16
Cc1cc(C)c(C(=O)CSc2nnc(-c3cccnc3)n2C)cc1C | 0 | -2 | 4 | 2 | -4 | 0
Cc1ccc(-n2nc(C)c3c2NC(=O)CC3C(=O)c2ccc(O)cc2)cc1C (centres undefined) | 3 | 8 | 12 | 0 | 0 | 10
